PubChem BioAssay
Calls of active or inactive are those of the source.

Experiments:
[1] = small molecules captured by biotinylated probe aFSTL3 – biochemical, small-molecule microarray, fluorescence 635/667, stem cell growth factor project, primary screen (AID 1064); conditions: higher = more signal;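 also: measures binding of the biotinylated anti-FSTL3 antibody to printed compounds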
[2] = binders from COS7 lysate, DM2A8 probe, primary screen, torsin A project, cell lysate, small-molecule microarray, fluorescence 635/667 (AID 1065); conditions: higher = more signal, COS7 lysate expressing mutant human TOR1A
[3] = small molecules captured by biotinylated probe aFGF2 – biochemical, small-molecule microarray, fluorescence 635/667, stem cell growth factor project, primary screen (AID 1067); conditions: higher = more signal;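 also: measures binding of biotinylated aFGF2 protein to printed compounds on slides; z-score merges feature fluorescence and signal-to-noise across triplicate slides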
[4] = small molecules captured by biotinylated probe aFGF10 – biochemical, small-molecule microarray, fluorescence 635/667, stem cell growth factor project, primary screen (AID 1071); conditions: higher = more signal;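 also: score merges 667 nm spot intensity and signal to noise from triplicate slides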
[5] = target: Neurogenic locus notch homolog protein 2 (Homo sapiens) (UniProt Q04721); test: small molecules binding Notch2 protein – biochemical, small-molecule microarray, 635 nm fluorescence, stem cell growth factors, primary screen (AID 1073); conditions: higher = more signal
[6] = target: Pro-neuregulin-1, membrane-bound isoform (Homo sapiens) (UniProt Q02297); test: small molecules binding neuregulin-1 protein – biochemical, small-molecule microarray, fluorescence 635/667, psychiatric disease protein project, primary screen (AID 1075); conditions: NRG1 binding, 635 nm fluorescence, higher = more signal;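 also: score combines 667 nm spot fluorescence with signal to noise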
[7] = test system: Neuregulin-1 EGF-like domain; test: small molecules binding NRG1 EGF domain – biochemical, small-molecule microarray, 635 nm fluorescence, primary screen (AID 1081); conditions: higher = more signal;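 also: binding of the protein to compounds printed on small-molecule microarray slides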
[8] = FRG1 expression reporter modulators in myotubes – cell-based, C2C12 myotubes, firefly/Renilla luciferase, luminescence, FRG1 inhibition for FSHD, primary screen (AID 1084); conditions: FRG1 promoter luciferase, higher = more signal, called active from +8 up or from −8 down
[9] = small molecules captured by biotinylated probe aFST – biochemical, small-molecule microarray, fluorescence 635/667, stem cell growth factor project, primary screen (AID 1086); conditions: higher = more signal;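 also: score merges 667 nm fluorescence with signal-to-noise of each printed compound spot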
[10] = binders of probe aHhip on microarray, primary screen, stem cell growth factor project, biochemical, small-molecule microarray, fluorescence 635/667 (AID 1087); conditions: higher = more signal;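 also: score merges spot fluorescence at 667nm with spot signal to noise ratio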

Sequence of Pro-neuregulin-1, membrane-bound isoform (Homo sapiens) (Q02297 whole entry, looked up, the tested form may be a part, canonical isoform): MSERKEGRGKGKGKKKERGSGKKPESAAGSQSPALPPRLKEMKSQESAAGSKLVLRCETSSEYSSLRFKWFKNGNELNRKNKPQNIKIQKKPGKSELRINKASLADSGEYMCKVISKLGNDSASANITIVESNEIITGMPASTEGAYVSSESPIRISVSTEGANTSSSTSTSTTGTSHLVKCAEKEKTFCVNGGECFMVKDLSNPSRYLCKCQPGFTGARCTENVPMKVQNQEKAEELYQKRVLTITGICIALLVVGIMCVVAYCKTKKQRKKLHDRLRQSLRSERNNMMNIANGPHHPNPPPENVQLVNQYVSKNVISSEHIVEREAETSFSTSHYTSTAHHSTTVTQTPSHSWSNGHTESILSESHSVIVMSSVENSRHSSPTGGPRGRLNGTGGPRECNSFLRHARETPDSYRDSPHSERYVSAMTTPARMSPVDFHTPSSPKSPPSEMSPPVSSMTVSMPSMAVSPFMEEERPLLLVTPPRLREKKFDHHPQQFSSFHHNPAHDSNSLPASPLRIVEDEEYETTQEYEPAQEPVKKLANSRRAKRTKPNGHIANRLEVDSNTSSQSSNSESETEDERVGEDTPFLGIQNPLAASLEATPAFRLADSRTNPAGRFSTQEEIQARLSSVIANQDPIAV
Sequence of Neurogenic locus notch homolog protein 2 (Homo sapiens) (Q04721 whole entry, looked up, canonical isoform): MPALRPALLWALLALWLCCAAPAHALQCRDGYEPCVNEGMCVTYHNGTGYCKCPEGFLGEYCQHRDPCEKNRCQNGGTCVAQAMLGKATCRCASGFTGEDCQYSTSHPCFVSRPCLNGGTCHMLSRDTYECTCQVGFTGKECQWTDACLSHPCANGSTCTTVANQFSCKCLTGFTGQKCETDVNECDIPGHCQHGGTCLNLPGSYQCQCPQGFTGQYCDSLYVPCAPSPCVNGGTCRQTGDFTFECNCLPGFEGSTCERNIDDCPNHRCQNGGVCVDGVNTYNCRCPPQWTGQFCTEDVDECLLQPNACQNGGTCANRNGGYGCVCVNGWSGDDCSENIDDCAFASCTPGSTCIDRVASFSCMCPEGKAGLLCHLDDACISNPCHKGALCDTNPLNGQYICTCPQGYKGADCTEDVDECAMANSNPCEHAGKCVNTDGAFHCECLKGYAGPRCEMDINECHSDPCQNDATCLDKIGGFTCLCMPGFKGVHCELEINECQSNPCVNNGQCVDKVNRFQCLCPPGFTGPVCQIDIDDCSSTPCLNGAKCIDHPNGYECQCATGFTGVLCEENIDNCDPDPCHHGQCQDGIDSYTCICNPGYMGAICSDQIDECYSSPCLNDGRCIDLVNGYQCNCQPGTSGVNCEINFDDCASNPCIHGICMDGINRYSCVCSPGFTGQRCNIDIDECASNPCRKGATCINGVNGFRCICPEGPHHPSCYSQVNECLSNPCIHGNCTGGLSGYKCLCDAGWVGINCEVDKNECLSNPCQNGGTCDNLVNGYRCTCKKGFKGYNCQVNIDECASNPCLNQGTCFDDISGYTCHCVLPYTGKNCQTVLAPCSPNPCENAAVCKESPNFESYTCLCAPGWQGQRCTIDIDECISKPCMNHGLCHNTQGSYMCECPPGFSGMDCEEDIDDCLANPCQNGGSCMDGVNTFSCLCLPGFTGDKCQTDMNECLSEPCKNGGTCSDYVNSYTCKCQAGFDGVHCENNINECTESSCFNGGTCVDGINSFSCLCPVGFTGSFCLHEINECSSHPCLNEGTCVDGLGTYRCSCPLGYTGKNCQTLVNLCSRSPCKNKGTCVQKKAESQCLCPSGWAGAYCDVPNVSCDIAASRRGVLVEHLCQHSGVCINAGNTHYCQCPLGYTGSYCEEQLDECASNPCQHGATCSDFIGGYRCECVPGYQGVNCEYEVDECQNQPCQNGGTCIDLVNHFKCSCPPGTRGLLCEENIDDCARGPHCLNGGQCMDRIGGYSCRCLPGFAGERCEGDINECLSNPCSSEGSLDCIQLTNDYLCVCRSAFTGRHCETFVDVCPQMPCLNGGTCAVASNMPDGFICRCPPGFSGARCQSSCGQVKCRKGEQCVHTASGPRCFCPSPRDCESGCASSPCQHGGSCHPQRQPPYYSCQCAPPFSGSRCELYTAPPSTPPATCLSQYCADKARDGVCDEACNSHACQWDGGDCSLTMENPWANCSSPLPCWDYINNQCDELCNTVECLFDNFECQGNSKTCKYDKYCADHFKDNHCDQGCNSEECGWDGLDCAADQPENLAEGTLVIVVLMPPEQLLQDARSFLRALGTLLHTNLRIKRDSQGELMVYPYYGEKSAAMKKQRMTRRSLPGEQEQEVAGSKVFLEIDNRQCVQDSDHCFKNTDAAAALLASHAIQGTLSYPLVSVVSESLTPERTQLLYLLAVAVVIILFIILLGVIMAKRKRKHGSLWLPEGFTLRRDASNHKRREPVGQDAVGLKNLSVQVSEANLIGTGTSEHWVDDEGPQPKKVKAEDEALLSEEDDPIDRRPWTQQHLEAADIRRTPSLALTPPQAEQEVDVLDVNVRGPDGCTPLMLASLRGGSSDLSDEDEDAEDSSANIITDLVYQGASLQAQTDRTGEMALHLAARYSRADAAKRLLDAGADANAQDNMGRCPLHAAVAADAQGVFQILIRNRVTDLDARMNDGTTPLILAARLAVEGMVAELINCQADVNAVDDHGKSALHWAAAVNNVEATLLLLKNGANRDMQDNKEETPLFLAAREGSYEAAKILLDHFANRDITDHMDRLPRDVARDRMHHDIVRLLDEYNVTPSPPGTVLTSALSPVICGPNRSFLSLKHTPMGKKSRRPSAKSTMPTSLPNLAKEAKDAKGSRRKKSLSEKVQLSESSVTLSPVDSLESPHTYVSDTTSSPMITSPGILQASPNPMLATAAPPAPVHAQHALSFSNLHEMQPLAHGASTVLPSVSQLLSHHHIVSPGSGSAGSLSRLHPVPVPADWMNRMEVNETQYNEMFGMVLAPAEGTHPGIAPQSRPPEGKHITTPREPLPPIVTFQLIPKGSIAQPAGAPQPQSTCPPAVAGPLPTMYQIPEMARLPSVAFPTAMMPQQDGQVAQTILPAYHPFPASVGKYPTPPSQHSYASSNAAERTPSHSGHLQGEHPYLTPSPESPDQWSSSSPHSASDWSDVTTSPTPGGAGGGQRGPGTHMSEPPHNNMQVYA

Compound	composite z-score [1]	composite z-score [2]	composite z-score [3]	composite z-score [4]	composite z-score [5]	composite z-score [6]	composite z-score [7]	z-score [8]	composite z-score [9]	composite z-score [10]
O=C1O[C@H](c2ccccc2)[C@H](c2ccccc2)N2[C@H]1[C@@H](C(=O)O)[C@]1(C(=O)Nc3ccccc31)[C@H]2c1ccc(OCCO)cc1	-0.442	-0.0349	-0.0112	0.334	0.239	1.57	1.04	0.248 (inactive)	0.215	0.176
C=C(CCCC)C(=O)CC[C@H](OC(=O)c1ccccc1-c1ccccc1C(=O)O)c1cccc(OCCO)c1	0.0622	0.375	-0.133	-0.416	-1.37	1.29	0.652	-0.0278 (inactive)	-0.284	-0.0994
COC(=O)[C@@]1(Cc2ccc(F)cc2)[C@H]2c3cc(C(=O)N4CCCC4)n(C[C@H](O)CO)c3C[C@H]2CN1C(=O)c1ccccc1	0.468	0.501	0.474	0.697	1.17	2.15	1.16	3.49 (inactive)	1.42	1.35
CN1C(=O)C2CC=C(C3=CCO[C@@H]3[C@H]3CCCN3S(=O)(=O)c3ccccc3[N+](=O)[O-])CC2C1=O (stereo not given in full)	0.895	-0.216	-0.166	0.114	-0.456	0.789	-0.132	-0.869 (inactive)	0.0699	0.0373
COc1cc(CO)cc(I)c1O[C@H]1C=C(C(=O)NCCO)C[C@@H](N(CCN2CCOCC2)C(=O)C2CCCO2)[C@@H]1O (stereo not given in full)	-0.351	0.193	-0.109	0.228	1.14	-0.34	0.201	0.104 (inactive)	0.0496	-0.0383
C=C(C)C1CN([C@H](CO)c2ccccc2)C(=O)/C1=C\c1ccccc1 (stereo not given in full)	-0.511	0.188	-0.111	0.305	-0.0443	0.049	0.465	-1.39 (inactive)	0.173	-0.174
[N-]=[N+]=Nc1ccccc1C[C@]1(C(N)=O)COC(c2ccc(OCCCO)cc2)=N1	1.05	-0.455	0.0247	0.149	0.278	1.81	1.34	3.48 (inactive)	0.236	-0.0618
COC(=O)[C@@]1(Cc2ccc(F)cc2)[C@H]2c3cc(C(=O)N4CCCC4)n(Cc4ccc(C(F)(F)F)nc4)c3C[C@H]2CN1C(=O)c1ccccc1	0.581	-0.0219	0.16	0.0812	1.74	2.1	0.92	2 (inactive)	2.25	-0.0799
O=C(c1ccccc1)N1Cc2ccccc2C[C@@]2(N=C(c3ccc(OCCCO)cc3)O[C@H]2c2ccccc2)C1=O	-0.302	0.564	-0.0538	0.458	1.13	1.05	1.21	-3.39 (inactive)	0.229	0.201
C=CCNC(=O)[C@H]1[C@@H]2C(=O)O[C@@H](c3ccccc3)[C@@H](c3ccccc3)N2[C@@H](c2ccc(OCCO)cc2)[C@]12C(=O)N(C(=O)OCCOC)c1ccc(C#CCC(C(=O)OC)C(=O)OC)cc12	1.55	0.948	0.18	1.1	0.881	1.63	1.19	0.9 (inactive)	0.725	1.58
C=C(/C=C\CNS(=O)(=O)c1ccc(C)cc1)[C@H](O)[C@H]1CCCN1S(=O)(=O)c1ccccc1[N+](=O)[O-]	-0.0107	0.014	-0.114	0.108	0.361	0.618	0.577	-4.49 (inactive)	-0.105	0.0373
CN1C(=O)C2C=CC(C(O)COCc3ccccc3)N(Nc3ccc([N+](=O)[O-])cc3[N+](=O)[O-])C2C1=O (stereo not given)	0.0982	-0.0795	0.0952	0.475	0.172	0.0948	0.752	1.16 (inactive)	0.329	-0.167
O=C1N(Cc2ccccc2)c2ccccc2C[C@@]12N=C(c1ccc(OCCCO)cc1)O[C@H]2c1ccccc1	-0.0448	0.0182	-0.0129	0.311	0.18	0.909	1.14	-2.64 (inactive)	-0.238	-0.0925
CC(=O)NCCCC[C@@H]1NC(=O)[C@H]2C[C@@H](C(=O)O)[C@@H](c3cccc(OCCO)c3)N2C1=O	-0.318	1.1	0.0761	0.841	1.15	1.14	1.18	0.618 (inactive)	0.491	-0.0862
COc1ccc(CCNC(=O)[C@@H]2c3ccccc3C(=O)N(Cc3cc(F)cc(C(F)(F)F)c3)[C@H]2c2ccc(CO)cc2)cc1	1.65	0.705	0.272	0.235	0.158	1.17	0.975	-1.36 (inactive)	2.49	-0.251
Cc1cccc([C@H]2C[C@H]3C(Br)=C[C@@]2(CO)C(=O)[C@]32CO2)c1	-0.053	-0.65	-0.125	0.0924	-0.368	0.131	0.708	1.46 (inactive)	0.275	-0.0994
O=C(NCCN1CCOCC1)[C@@H]1c2ccccc2C(=O)N(CC23CC4CC(CC(C4)C2)C3)[C@H]1c1ccc(CO)cc1	-0.203	0.336	0.0458	0.734	1.64	1.78	1.39	-2.37 (inactive)	0.742	0.0373

Compound	composite z-score [1]	composite z-score [2]	composite z-score [3]	composite z-score [4]	composite z-score [5]	composite z-score [6]	composite z-score [7]	z-score [8]	composite z-score [9]	composite z-score [10]
CC(C)(C)OC(=O)N1[C@@H](C=C(Br)Br)COC1(C)C	-0.195	-0.0287	0.0014	0.348	0.519	-0.0961	0.286	-1.42 (inactive)	0.125	0.0302
C[C@]12C(=O)N(CCO)[C@@H]3C(=O)N(c4ccc(Cl)cc4)CC=CC31O[C@@H]1/C=C\CCCOC(=O)C12 (stereo not given in full)	0.721	-0.581	-0.0985	-0.986	-0.759	1.12	0.0495	0.868 (inactive)	-0.599	-0.132
O=C1O[C@H](c2ccccc2)[C@H](c2ccccc2)N2[C@H]1[C@@H](C(=O)Nc1nc3ccccc3s1)[C@]1(C(=O)Nc3ccccc31)[C@H]2c1ccccc1OCCO	-0.249	-0.0611	0.0084	0.12	1.15	1.42	1.02	1.62 (inactive)	-0.0275	-0.0994
CN1C(=O)C2C(C1=O)C1C=C(CCCO)C2C(C2CC2)N1C (stereo not given)	0.227	-0.144	0.078	0.333	0.196	0.496	0.625	-0.818 (inactive)	-0.196	-0.385
CCCCCCCCCCC(O)C1C=CC2C(=O)N(C)C(=O)C2N1Nc1ccccc1 (stereo not given)	0.889	0.149	-0.229	-1.07	-0.932	0.0962	-0.101	0.767 (inactive)	-0.191	-0.469
COCCCNC(=O)[C@@]1(Cc2ccccc2I)c2ccccc2C(=O)N(Cc2ccccc2OC)[C@H]1c1ccc(CO)cc1	0.841	0.32	0.096	0.655	-1.09	1.3	1.3	-2.86 (inactive)	-0.523	-0.195
O=C1C2C=CC(C(O)C3CCCCC3)N(Nc3ccccc3F)C2C(=O)N1c1ccccc1 (stereo not given)	0.967	0.619	0.257	0.682	1.66	1.93	1.31	-0.227 (inactive)	1.55	-0.0617
COC(=O)C(CC#Cc1ccc2c(c1)[C@]1(C(=O)N2)[C@H](c2ccc(OCCO)cc2)N2[C@H](c3ccccc3)[C@H](c3ccccc3)OC(=O)[C@H]2[C@@H]1C(N)=O)C(=O)OC	0.0757	0.268	0.187	0.489	0.0619	1.26	1.17	2.1 (inactive)	-0.0778	0.0826
COCCOC(=O)N1C(=O)[C@@]2(c3cc(C#CCNC(N)=O)ccc31)[C@H](C(=O)N1CCN(c3ncccn3)CC1)[C@H]1C(=O)O[C@H](c3ccccc3)[C@H](c3ccccc3)N1[C@@H]2c1ccc(O)cc1	-1.35	0.0122	-0.282	-0.129	-1.15	-0.37	-0.475	-1.04 (inactive)	-0.874	-0.769
CCOC(=O)C=C1C[C@@H](c2cccc([N+](=O)[O-])c2)O[C@@H](c2cccc([N+](=O)[O-])c2)O1	0.654	0.178	0.429	0.432	1.59	0.962	0.896	-2.17 (inactive)	1.72	-0.226
COC(=O)[C@H]1N=C(c2ccc(OCCCO)cc2)O[C@H]1c1ccccc1N=[N+]=[N-]	1.6	0.707	0.184	0.48	1.01	0.544	1.21	4.9 (inactive)	1.04	-0.0994
C=C(CC1([C@@H](NP(=O)(c2ccccc2)c2ccccc2)[C@H]2C[C@@H]2CCCC)CC1)c1cccc(OC)c1	0.511	-0.411	0.112	0.343	1.47	0.0917	0.737	1.5 (inactive)	1.66	0.579
O=C(CS)NCCCCCCNC(=O)[C@H]1C[C@H]2C(=O)NCC(=O)N2[C@H]1c1cccc(OCCO)c1	-0.0511	0.0436	-0.0488	0.22	0.166	1.36	1.36	0.525 (inactive)	0.0909	0.0024
C[C@@]1([C@@H](NS(=O)(=O)c2cccc3cccnc23)c2ccc(-c3ccccc3)cc2)C[C@H]1C1CCCCC1	0.299	0.0816	0.163	-0.0733	0.983	0.609	0.809	-0.365 (inactive)	-0.244	0.0446
COc1ccc(C(O)C2C=CC3C(=O)N(c4ccccc4)C(=O)C3N2Nc2ccccc2F)c2ccccc12 (stereo not given)	1.24	1.08	0.433	1.14	1.72	1.79	1.23	1.25 (inactive)	1.89	-0.233
COc1cccc(C)c1NC(=O)O[C@H]1[C@H](OC(=O)Nc2ccccc2-c2ccccc2)[C@@H](OC(=O)Nc2ccccc2-c2ccccc2)[C@@H](OC)O[C@@H]1CO	-0.182	0.968	0.141	1.17	1.61	1.74	1.38	0.945 (inactive)	1.64	0.053
